Reference: PubChem BioAssay (NCI)
About 79,000 compounds went through this panel and 15% of them were active in at least one assay; those are over-represented in the sample as a whole. The source made the active and inactive calls. No stated cut-off is given here; in the data, active means growth inhibition above about 70%; inactive means the rest.

What was measured:
[1] = NCI Yeast Anticancer Drug Screen. Data for the wt1 strain (AID 149);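 further: 0% = growth of vehicle-treated wt1 cultures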; conditions: S. cerevisiae wt1 strain (SPY 50644) growth inhibition, stronger effect = higher value
Procedure, shortened: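 The wt1 strain was treated with compounds, and growth was compared with vehicle-treated cultures to give inhibition.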

[2] = NCI Yeast Anticancer Drug Screen. Data for the rad50EPP+ strain (AID 151);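 further: 0% = growth of vehicle-treated control cultures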; conditions: S. cerevisiae rad50 mutant strain, stronger effect = higher value
Procedure, shortened: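 In this screen, rad50EPP+ yeast were exposed to compounds. Growth inhibition was scored against vehicle-treated controls.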

[3] = NCI Yeast Anticancer Drug Screen. Data for the mgt1 strain (AID 153); conditions: S. cerevisiae mgt1 mutant growth inhibition, stronger effect = higher value
Procedure, shortened: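 mgt1 strain exposed; growth vs vehicle control recorded as inhibition.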

[4] = NCI Yeast Anticancer Drug Screen. Data for the rad50 strain (AID 155);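 further: 0% = growth of vehicle-only cultures of the same strain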; conditions: S. cerevisiae rad50 strain growth inhibition, stronger effect = higher value
Procedure, shortened: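 Cells are treated with compound, grown, and their growth is then scored against vehicle-only cultures of the same repair-deficient yeast strain.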

[5] = NCI Yeast Anticancer Drug Screen. Data for the mec2-1 strain (AID 157); conditions: S. cerevisiae mec2-1 strain, stronger effect = higher value
Procedure, shortened: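 Vehicle-treated cultures served as reference for growth inhibition of compound-exposed mec2-1 yeast.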

[6] = NCI Yeast Anticancer Drug Screen. Data for the rad14 strain (AID 159);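 further: 0% = growth of vehicle-treated control cultures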; conditions: S. cerevisiae rad14 strain growth inhibition, stronger effect = higher value
Procedure, shortened: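 Readout: yeast growth inhibition, referenced to vehicle-only cultures. Strain bears a defined alteration in DNA damage repair.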

[7] = NCI Yeast Anticancer Drug Screen. Data for the sgs1 mgt1 strain (AID 161);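 further: 0% = growth of cultures given vehicle only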; conditions: S. cerevisiae sgs1 mgt1 strain, stronger effect = higher value
Procedure, shortened: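 Mutant yeast exposed to compound; growth scored against vehicle-only wells.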

[8] = NCI Yeast Anticancer Drug Screen. Data for the CLN2oe strain (AID 163);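 further: 0% = growth of vehicle-only control cultures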; conditions: S. cerevisiae CLN2oe strain, stronger effect = higher value
Procedure, shortened: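 Inhibition relative to vehicle-treated yeast is reported. Cells: strain with genetic alteration in cell-cycle control, grown with compound.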

[9] = NCI Yeast Anticancer Drug Screen. Data for the cln2 rad14 strain (AID 165);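 further: 0% = growth equal to vehicle treated cultures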; conditions: S. cerevisiae cln2 rad14 strain, stronger effect = higher value
Procedure, shortened: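 Each compound was tested on cln2 rad14 yeast. Inhibition of growth was calculated against vehicle-exposed controls.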

[10] = NCI Yeast Anticancer Drug Screen. Data for the bub3 strain (AID 167); conditions: S. cerevisiae bub3 mutant strain, stronger effect = higher value
Procedure, shortened: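 Part of a panel of yeast mutants defective in DNA damage repair or cell cycle regulation. Each strain is grown with compound, and inhibition is calculated relative to solvent-treated cultures.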

[11] = NCI Yeast Anticancer Drug Screen. Data for the wt2 strain (AID 169);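 further: 0% = growth of vehicle-treated yeast cultures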; conditions: S. cerevisiae wt2 strain growth inhibition, stronger effect = higher value
Procedure, shortened: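 Inhibition of yeast growth was determined after compound treatment, normalised to controls receiving only vehicle.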

[12] = NCI Yeast Anticancer Drug Screen. Data for the mlh1 strain (AID 171);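 further: 0% = growth of vehicle-treated control cultures of the same strain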; conditions: S. cerevisiae mlh1 strain growth inhibition, stronger effect = higher value
Procedure, shortened: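 Vehicle-normalised growth inhibition of a repair- or checkpoint-altered yeast strain following compound treatment.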

[13] = NCI Yeast Anticancer Drug Screen. Data for the sgs1 strain (AID 173);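 further: 0% = growth of vehicle-only control cultures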; conditions: S. cerevisiae sgs1 mutant, stronger effect = higher value
Procedure, shortened: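 Screen format: yeast with repair or checkpoint alterations, compound exposure, growth read relative to vehicle.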

[14] = NCI Yeast Anticancer Drug Screen. Data for the mlh1 rad18 strain (AID 175); conditions: S. cerevisiae mlh1 rad18 strain growth inhibition, stronger effect = higher value
Procedure, shortened: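 Vehicle-treated cultures served as the reference for growth inhibition in a yeast strain carrying DNA damage repair alterations exposed to each compound.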

[15] = NCI Yeast Anticancer Drug Screen. Data for the rad18 strain (AID 177); conditions: S. cerevisiae rad18 mutant growth inhibition, stronger effect = higher value
Procedure, shortened: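 Test articles were incubated with altered yeast defective in DNA damage repair. Results are given as inhibition of growth versus vehicle.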

[16] = at 5.0 µM (retest, dose inferred, filed as 0.5)
[17] = at 50.0 µM (retest, dose inferred, filed as 5.0)

Measured: growth inhibition

Cc1ccc(C2C(Cl)C(=O)N2n2cnc3ccccc3c2=O)cc1 (stereo not drawn)
active: [10]; [17] 84%
inactive: [1]; at 1.2 µM 8% | [1]; at 3.7 µM 14% | [1]; at 11.0 µM 19% | [1]; at 33.0 µM 6% | [1]; at 100.0 µM 6% | [2]; at 1.2 µM -13% | [2]; at 3.7 µM -6% | [2]; at 11.0 µM -3% | [2]; at 33.0 µM 34% | [2]; at 100.0 µM 51% | [3]; at 1.2 µM -15% | [3]; at 3.7 µM -11% | [3]; at 11.0 µM -23% | [3]; at 33.0 µM -19% | [3]; at 100.0 µM -27% | [4]; at 1.2 µM -2% | [4]; at 3.7 µM 0% | [4]; [16] 14% | [4]; at 11.0 µM -6% | [4]; at 33.0 µM -6% | [4]; [17] -4% | [4]; at 50.0 µM -15.2% | [4]; at 100.0 µM -20% | [5]; at 1.2 µM -6% | [5]; at 3.7 µM -12% | [5]; [16] -16% | [5]; at 11.0 µM -10% | [5]; at 33.0 µM -11% | [5]; [17] 10% | [5]; at 50.0 µM 12.5% | [5]; at 100.0 µM -15% | [6]; at 1.2 µM -15% | [6]; at 3.7 µM -19% | [6]; at 11.0 µM -9% | [6]; at 33.0 µM -12% | [6]; at 100.0 µM -4% | [7]; [16] -4% | [7]; [17] 20% | [7]; at 50.0 µM -0.75% | [8]; at 1.2 µM -23% | [8]; at 3.7 µM -43% | [8]; at 11.0 µM -18% | [8]; at 33.0 µM -54% | [8]; at 100.0 µM -20% | [9]; [16] 4% | [9]; [17] 28% | [9]; at 50.0 µM 6.4% | [10]; at 1.2 µM -10% | [10]; at 3.7 µM -7% | [10]; [16] 33% | [10]; at 11.0 µM 3% | [10]; at 33.0 µM 46% | [10]; at 50.0 µM 68.6% | [10]; at 100.0 µM 62% | [11]; at 1.2 µM -15% | [11]; at 3.7 µM -19% | [11]; at 11.0 µM -18% | [11]; at 33.0 µM -23% | [11]; at 100.0 µM -8% | [12]; at 1.2 µM -39% | [12]; at 3.7 µM -39% | [12]; at 11.0 µM -41% | [12]; at 33.0 µM -34% | [12]; at 100.0 µM -4% | [13]; at 1.2 µM 11% | [13]; at 3.7 µM 17% | [13]; at 11.0 µM 11% | [13]; at 33.0 µM 22% | [13]; at 100.0 µM 30% | [14]; [16] -9% | [14]; [17] 6% | [14]; at 50.0 µM -11.2% | [15]; at 1.2 µM -1% | [15]; at 3.7 µM 6% | [15]; at 11.0 µM -1% | [15]; at 33.0 µM -7% | [15]; at 100.0 µM -5%

OC(c1ccc(F)cc1)(c1ccc(F)cc1)C1CC1
inactive: [1]; at 1.2 µM -38% | [1]; at 3.7 µM -33% | [1]; at 11.0 µM -36% | [1]; at 33.0 µM -27% | [2]; at 1.2 µM -10% | [2]; at 3.7 µM -17% | [2]; at 11.0 µM -35% | [2]; at 33.0 µM -26% | [2]; at 100.0 µM 11% | [3]; at 1.2 µM -36% | [3]; at 3.7 µM -47% | [3]; at 11.0 µM -47% | [3]; at 33.0 µM -51% | [3]; at 100.0 µM 20% | [4]; at 1.2 µM -31% | [4]; at 3.7 µM -32% | [4]; [16] 59% | [4]; at 11.0 µM -26% | [4]; at 33.0 µM 32% | [4]; at 50.0 µM 62.9% | [5]; at 1.2 µM -87% | [5]; at 3.7 µM -42% | [5]; [16] 68% | [5]; at 11.0 µM -67% | [5]; at 33.0 µM -32% | [5]; at 50.0 µM 40.1% | [6]; at 1.2 µM -18% | [6]; at 3.7 µM -18% | [6]; at 11.0 µM -7% | [6]; at 33.0 µM 8% | [7]; [16] -4% | [7]; at 50.0 µM 51.4% | [8]; at 1.2 µM -16% | [8]; at 3.7 µM -3% | [8]; at 11.0 µM -9% | [8]; at 33.0 µM -8% | [10]; at 1.2 µM -32% | [10]; at 3.7 µM -27% | [10]; [16] 20% | [10]; at 11.0 µM -13% | [10]; at 33.0 µM -16% | [10]; at 50.0 µM 64.8% | [12]; at 1.2 µM -39% | [12]; at 3.7 µM -64% | [12]; at 11.0 µM -66% | [12]; at 33.0 µM -42% | [13]; at 1.2 µM -62% | [13]; at 3.7 µM -43% | [13]; at 11.0 µM -52% | [13]; at 33.0 µM -42% | [14]; [16] 67% | [14]; at 50.0 µM 64% | [15]; at 1.2 µM -8% | [15]; at 3.7 µM -11% | [15]; at 11.0 µM -21% | [15]; at 33.0 µM 46%
active: [1]; at 100.0 µM 90% | [4]; [17] 99% | [4]; at 100.0 µM 94% | [5]; [17] 100% | [5]; at 100.0 µM 95% | [6]; at 100.0 µM 97% | [7]; [17] 77% | [8]; at 100.0 µM 93% | [10]; [17] 81% | [10]; at 100.0 µM 96% | [12]; at 100.0 µM 92% | [13]; at 100.0 µM 86% | [14]; [17] 100% | [15]; at 100.0 µM 95%
